# Measurements taken from paper PMC7862700, “An all-to-all approach to the identification of sequence-specific readers for epigenetic DNA modifications on cytosine”.
# What was measured:
# Assay in all cases: DAPPL (digital affinity profiling via proximity ligation, sequencing); 10 mM Tris-HCl pH 7.5, 50 mM NaCl, 1 mM DTT, 4% glycerol, room temperature, 30 min; GST-TFs on glutathione beads, 16-mer random dsDNA library, 0.1% formaldehyde crosslink after washing; high values mean tight binding
# FLI1 = target: T1, FLI1 (Homo sapiens, UniProt Q01543 1-452); details: protein: recombinant; tags: N-terminal GST; dsDNA, one strand shown
# T1 sequence: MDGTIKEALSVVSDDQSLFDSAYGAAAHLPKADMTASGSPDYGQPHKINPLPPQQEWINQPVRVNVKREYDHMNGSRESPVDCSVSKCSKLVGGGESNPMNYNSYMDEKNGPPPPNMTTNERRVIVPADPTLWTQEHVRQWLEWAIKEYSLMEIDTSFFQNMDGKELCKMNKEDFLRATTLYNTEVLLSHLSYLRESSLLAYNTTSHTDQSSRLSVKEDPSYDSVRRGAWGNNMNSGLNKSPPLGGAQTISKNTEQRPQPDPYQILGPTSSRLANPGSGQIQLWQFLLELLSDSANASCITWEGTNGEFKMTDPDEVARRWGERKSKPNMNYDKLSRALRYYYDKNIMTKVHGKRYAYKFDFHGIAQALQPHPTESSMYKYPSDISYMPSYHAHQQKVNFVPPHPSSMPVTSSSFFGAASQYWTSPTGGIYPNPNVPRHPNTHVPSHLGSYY
# In short: (§1)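 In yeast, human transcription factors were expressed with a GST fusion, then pulled down on glutathione beads and given DNA barcodes. Pooled with a tag-only sample, they were exposed to 200 nmole of a 16-mer random double-stranded DNA library (Tris/NaCl/DTT/glycerol buffer, room temperature, 30 min), washed, crosslinked with 0.1% formaldehyde, proximity-ligated using BsaI/T4 ligase for 1 h at 37 °C, PCR-amplified and read on an Illumina NextSeq500. Each hexamer's frequency of reads for a factor, divided by the matching frequency for the tag-only sample, gives the binding signal.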
# ELK1 = target: T2, ELK1 (Homo sapiens, UniProt P19419 1-428); details: protein: recombinant; tags: N-terminal GST; dsDNA, one strand shown
# T2 sequence: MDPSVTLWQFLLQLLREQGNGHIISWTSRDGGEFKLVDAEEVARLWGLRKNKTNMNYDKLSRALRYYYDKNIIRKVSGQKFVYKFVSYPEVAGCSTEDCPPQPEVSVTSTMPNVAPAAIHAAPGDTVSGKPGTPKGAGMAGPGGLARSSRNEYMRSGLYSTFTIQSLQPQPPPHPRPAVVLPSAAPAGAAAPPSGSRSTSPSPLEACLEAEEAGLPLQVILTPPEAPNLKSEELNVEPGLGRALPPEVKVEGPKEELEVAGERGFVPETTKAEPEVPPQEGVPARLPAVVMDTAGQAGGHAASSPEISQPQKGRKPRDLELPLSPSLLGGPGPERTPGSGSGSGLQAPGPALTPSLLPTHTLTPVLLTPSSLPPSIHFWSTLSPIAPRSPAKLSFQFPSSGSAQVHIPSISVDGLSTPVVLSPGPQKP
# In short: as §1
# GABPA = target: T3, GABPA (Homo sapiens, UniProt Q06546 1-454); details: protein: recombinant; tags: N-terminal GST; dsDNA, one strand shown
# T3 sequence: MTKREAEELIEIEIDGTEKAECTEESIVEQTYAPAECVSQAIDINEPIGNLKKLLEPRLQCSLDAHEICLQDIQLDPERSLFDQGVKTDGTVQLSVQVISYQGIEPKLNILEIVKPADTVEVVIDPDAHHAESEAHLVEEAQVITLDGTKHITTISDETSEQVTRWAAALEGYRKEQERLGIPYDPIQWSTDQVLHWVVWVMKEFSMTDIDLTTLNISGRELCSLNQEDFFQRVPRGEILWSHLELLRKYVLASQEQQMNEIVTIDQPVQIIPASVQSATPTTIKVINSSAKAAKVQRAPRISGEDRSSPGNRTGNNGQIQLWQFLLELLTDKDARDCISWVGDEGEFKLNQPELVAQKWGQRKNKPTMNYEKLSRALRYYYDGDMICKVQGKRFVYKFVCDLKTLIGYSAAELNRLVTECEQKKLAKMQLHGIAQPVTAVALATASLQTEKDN
# In short: as §1
# ERG = target: T4, ERG (Homo sapiens, UniProt P11308 1-479); details: protein: recombinant; tags: N-terminal GST; dsDNA, one strand shown
# T4 sequence: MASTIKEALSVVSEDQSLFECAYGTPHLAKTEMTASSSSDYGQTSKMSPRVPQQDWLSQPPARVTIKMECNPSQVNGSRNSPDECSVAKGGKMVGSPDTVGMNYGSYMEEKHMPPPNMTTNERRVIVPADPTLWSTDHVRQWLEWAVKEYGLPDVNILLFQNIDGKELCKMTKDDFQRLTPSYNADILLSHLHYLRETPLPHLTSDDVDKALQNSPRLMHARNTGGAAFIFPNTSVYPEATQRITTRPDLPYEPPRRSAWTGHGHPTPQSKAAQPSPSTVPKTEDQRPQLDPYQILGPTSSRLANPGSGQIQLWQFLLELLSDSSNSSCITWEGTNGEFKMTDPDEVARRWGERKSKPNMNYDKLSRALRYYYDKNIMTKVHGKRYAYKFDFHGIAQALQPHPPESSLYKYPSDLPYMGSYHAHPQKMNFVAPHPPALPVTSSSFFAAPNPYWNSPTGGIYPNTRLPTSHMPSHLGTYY
# In short: as §1
# ELF1 = ELF1 (Homo sapiens, UniProt P32519 1-619); details: protein: recombinant; tags: N-terminal GST; dsDNA, one strand shown
# In short: as §1
# EHF = target: T5, EHF (Homo sapiens, UniProt Q9NZC4 1-300); details: protein: recombinant; tags: N-terminal GST; dsDNA, one strand shown
# T5 sequence: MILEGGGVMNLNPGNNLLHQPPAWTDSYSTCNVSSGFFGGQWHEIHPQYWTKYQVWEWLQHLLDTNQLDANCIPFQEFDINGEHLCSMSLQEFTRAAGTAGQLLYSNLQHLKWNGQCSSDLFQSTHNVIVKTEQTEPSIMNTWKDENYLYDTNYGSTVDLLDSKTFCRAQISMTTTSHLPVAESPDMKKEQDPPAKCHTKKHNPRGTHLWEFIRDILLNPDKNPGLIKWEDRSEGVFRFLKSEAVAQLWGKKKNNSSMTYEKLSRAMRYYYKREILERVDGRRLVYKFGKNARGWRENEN
# In short: as §1
# SPI1 = SPI1 (Homo sapiens, UniProt P17947 1-270); details: protein: recombinant; tags: N-terminal GST; dsDNA, one strand shown
# In short: as §1
# SPIB = SPIB (Homo sapiens, UniProt Q01892 1-262); details: protein: recombinant; tags: N-terminal GST; dsDNA, one strand shown
# In short: as §1
# ELK3 = target: T6, ELK3 (Homo sapiens, UniProt P41970 1-407); details: protein: recombinant; tags: N-terminal GST; dsDNA, one strand shown
# T6 sequence: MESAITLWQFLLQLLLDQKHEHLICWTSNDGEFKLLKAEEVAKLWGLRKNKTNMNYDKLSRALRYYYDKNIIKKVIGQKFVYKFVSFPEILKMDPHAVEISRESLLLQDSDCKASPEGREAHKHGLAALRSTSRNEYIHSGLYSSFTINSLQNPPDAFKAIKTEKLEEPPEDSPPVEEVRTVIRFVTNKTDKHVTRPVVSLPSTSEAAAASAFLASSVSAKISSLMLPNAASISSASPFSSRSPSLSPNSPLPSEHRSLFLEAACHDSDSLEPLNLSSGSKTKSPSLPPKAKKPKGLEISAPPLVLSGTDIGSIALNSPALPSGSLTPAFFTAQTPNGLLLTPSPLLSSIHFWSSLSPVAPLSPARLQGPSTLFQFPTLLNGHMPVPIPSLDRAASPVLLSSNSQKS
# In short: as §1
# FEV = target: T7, FEV (Homo sapiens, UniProt Q99581 1-238); details: protein: recombinant; tags: N-terminal GST; dsDNA, one strand shown
# T7 sequence: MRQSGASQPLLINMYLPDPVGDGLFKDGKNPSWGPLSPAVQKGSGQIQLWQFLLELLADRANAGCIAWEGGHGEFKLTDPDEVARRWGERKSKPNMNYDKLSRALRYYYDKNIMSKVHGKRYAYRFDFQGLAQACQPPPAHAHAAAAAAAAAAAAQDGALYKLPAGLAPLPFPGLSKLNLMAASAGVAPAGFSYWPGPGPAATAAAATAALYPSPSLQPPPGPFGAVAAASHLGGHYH
# In short: as §1
# ETV5 = ETV5 (Homo sapiens, UniProt P41161 1-510); details: protein: recombinant; tags: N-terminal GST; dsDNA, one strand shown
# In short: as §1
# HSF1 = HSF1 (Homo sapiens, UniProt Q00613 1-529); details: protein: recombinant; tags: N-terminal GST; chain copies: 3; dsDNA, one strand shown
# In short: as §1
# ELF4 = ELF4 (Homo sapiens, UniProt Q99607 1-663); details: protein: recombinant; tags: N-terminal GST; dsDNA, one strand shown
# In short: as §1
# ELK4 = target: T8, ELK4 (Homo sapiens, UniProt P28324-2 1-405); details: protein: recombinant; tags: N-terminal GST; dsDNA, one strand shown
# T8 sequence: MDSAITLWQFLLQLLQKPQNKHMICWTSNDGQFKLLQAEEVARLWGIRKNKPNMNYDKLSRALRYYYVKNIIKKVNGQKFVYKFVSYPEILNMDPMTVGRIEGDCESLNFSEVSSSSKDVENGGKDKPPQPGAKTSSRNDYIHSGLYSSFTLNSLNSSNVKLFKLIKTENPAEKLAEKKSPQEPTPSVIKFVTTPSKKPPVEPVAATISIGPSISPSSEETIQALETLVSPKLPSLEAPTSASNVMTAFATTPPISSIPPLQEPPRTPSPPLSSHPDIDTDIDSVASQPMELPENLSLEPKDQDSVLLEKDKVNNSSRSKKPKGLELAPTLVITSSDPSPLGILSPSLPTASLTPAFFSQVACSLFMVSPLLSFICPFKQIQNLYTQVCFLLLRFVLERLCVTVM
# In short: as §1
# ETV2 = target: T9, ETV2 (Homo sapiens, UniProt O00321 1-342); details: protein: recombinant; tags: N-terminal GST; dsDNA, one strand shown
# T9 sequence: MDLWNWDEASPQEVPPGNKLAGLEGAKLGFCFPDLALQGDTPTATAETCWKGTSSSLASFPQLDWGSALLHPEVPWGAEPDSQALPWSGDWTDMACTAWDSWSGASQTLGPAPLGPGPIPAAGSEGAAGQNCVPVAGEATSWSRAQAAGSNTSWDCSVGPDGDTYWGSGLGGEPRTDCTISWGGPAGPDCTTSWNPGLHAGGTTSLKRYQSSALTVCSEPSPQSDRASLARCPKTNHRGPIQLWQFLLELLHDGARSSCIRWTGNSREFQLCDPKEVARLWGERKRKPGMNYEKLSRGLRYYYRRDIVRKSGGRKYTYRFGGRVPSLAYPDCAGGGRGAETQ
# In short: as §1
# ELF3 = target: T10, ELF3 (Homo sapiens, UniProt P78545 1-371); details: protein: recombinant; tags: N-terminal GST; dsDNA, one strand shown
# T10 sequence: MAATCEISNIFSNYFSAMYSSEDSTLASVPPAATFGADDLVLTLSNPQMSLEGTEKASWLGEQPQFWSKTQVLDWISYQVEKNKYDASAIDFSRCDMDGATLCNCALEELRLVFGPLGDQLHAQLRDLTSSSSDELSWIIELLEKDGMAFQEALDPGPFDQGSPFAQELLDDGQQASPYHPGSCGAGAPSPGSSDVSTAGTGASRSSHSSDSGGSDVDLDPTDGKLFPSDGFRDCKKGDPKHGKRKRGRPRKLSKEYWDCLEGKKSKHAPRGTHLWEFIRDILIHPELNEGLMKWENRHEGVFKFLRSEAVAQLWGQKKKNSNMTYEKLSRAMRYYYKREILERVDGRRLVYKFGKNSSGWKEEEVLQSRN
# In short: as §1
# ETV1 = ETV1 (Homo sapiens, UniProt P50549 1-477); details: protein: recombinant; tags: N-terminal GST; dsDNA, one strand shown
# In short: as §1
# Sequence of HSF1 (Q00613 whole entry): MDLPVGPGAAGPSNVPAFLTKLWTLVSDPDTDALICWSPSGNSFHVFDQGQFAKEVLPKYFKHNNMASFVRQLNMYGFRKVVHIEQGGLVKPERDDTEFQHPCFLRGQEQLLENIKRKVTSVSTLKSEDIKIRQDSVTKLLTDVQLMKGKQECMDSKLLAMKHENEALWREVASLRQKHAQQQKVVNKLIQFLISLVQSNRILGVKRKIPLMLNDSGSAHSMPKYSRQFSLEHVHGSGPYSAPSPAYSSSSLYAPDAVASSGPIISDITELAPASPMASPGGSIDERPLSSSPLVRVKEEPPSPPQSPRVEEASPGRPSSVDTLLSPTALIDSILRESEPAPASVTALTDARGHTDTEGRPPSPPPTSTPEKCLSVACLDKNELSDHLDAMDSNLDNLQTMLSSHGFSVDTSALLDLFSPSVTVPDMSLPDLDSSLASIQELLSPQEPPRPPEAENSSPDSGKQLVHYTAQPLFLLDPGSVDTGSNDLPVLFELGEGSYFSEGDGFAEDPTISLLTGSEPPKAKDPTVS
# Sequence of ELF4 (Q99607 whole entry): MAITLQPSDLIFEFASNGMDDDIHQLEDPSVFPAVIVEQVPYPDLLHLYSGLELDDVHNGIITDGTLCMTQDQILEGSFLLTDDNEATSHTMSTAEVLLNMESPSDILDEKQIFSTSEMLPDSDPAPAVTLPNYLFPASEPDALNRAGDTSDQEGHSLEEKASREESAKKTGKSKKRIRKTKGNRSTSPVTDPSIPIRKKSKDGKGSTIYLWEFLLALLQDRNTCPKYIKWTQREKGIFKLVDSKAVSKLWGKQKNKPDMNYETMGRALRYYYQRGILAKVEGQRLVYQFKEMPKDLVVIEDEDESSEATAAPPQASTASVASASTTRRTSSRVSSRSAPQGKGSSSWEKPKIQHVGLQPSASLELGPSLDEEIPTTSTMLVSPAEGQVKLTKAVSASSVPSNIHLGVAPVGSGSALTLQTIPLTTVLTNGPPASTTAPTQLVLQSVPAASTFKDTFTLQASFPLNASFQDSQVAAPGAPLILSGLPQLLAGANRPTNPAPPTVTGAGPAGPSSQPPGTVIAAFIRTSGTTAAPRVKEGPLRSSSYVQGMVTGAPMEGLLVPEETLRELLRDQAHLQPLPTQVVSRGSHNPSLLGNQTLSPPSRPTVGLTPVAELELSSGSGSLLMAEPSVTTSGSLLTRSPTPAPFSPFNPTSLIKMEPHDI
# Sequence of ETV5 (P41161 whole entry): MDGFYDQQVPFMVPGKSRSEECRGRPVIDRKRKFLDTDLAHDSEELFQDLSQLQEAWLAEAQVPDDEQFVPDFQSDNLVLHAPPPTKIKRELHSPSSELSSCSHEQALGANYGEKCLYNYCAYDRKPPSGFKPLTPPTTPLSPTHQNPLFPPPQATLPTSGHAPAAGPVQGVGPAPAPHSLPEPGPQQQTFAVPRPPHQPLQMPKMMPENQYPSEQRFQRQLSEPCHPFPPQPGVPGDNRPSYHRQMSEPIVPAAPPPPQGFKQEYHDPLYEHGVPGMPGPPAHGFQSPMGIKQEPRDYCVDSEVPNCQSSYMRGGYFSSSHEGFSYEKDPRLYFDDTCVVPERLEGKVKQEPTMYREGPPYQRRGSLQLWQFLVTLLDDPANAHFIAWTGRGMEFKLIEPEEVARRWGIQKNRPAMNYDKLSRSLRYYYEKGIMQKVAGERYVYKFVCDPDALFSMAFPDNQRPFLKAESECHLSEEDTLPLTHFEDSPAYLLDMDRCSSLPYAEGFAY
# Sequence of ETV1 (P50549 whole entry): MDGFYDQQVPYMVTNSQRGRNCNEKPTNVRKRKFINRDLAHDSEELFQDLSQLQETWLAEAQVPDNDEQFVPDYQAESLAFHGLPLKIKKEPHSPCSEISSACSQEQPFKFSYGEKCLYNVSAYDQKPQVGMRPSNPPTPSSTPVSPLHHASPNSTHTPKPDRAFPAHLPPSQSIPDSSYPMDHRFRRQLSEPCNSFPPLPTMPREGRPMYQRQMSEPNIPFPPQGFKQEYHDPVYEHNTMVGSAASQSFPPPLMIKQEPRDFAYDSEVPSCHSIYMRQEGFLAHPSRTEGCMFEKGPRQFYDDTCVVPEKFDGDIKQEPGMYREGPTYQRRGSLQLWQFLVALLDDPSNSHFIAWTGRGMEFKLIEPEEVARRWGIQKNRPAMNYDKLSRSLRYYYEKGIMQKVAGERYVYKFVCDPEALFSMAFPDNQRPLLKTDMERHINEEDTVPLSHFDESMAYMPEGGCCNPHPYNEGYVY
# Sequence of ELF1 (P32519 whole entry): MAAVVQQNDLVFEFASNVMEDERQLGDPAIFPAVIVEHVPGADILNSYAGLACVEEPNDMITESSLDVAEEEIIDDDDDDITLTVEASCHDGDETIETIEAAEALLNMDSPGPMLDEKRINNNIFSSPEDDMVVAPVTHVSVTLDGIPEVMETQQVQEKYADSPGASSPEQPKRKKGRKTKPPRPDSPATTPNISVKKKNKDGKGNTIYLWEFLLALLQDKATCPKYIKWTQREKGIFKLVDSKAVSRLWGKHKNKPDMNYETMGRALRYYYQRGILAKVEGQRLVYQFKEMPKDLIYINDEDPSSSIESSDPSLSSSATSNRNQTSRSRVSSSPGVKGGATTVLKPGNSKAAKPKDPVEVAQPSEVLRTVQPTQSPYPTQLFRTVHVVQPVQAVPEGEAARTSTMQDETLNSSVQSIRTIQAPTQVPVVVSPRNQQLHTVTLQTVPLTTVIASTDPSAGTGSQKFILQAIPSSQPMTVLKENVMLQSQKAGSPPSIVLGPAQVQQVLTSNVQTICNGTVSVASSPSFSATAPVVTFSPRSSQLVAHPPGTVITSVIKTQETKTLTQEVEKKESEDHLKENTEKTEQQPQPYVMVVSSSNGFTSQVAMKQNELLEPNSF
# Sequence of SPIB (Q01892 whole entry): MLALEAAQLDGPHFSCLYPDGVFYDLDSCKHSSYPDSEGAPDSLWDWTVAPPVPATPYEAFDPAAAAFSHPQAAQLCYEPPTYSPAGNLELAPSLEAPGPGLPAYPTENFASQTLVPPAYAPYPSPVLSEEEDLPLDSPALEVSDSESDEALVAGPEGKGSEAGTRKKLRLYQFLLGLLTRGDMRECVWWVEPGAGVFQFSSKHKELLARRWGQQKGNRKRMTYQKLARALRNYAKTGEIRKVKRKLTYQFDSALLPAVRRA
sequence,measurement,setting,value
ACGCCC,binding signal,FLI1,"1.22 fold enrichment (6-mer frequency, TF over GST control)"
same,binding signal,ELK1,"1.21 fold enrichment (6-mer frequency, TF over GST control)"
same,binding signal,GABPA,"1.25 fold enrichment (6-mer frequency, TF over GST control)"
same,binding signal,ERG,"1.11 fold enrichment (6-mer frequency, TF over GST control)"
same,binding signal,ELF1,"1.21 fold enrichment (6-mer frequency, TF over GST control)"
same,binding signal,EHF,"1.18 fold enrichment (6-mer frequency, TF over GST control)"
same,binding signal,SPI1,"1.11 fold enrichment (6-mer frequency, TF over GST control)"
same,binding signal,SPIB,"1.14 fold enrichment (6-mer frequency, TF over GST control)"
same,binding signal,ELK3,"1.11 fold enrichment (6-mer frequency, TF over GST control)"
same,binding signal,FEV,"1.12 fold enrichment (6-mer frequency, TF over GST control)"
same,binding signal,ETV5,"1.16 fold enrichment (6-mer frequency, TF over GST control)"
same,binding signal,HSF1,"1 fold enrichment (6-mer frequency, TF over GST control)"
same,binding signal,ELF4,"1.2 fold enrichment (6-mer frequency, TF over GST control)"
same,binding signal,ELK4,"1.18 fold enrichment (6-mer frequency, TF over GST control)"
same,binding signal,ETV2,"1.05 fold enrichment (6-mer frequency, TF over GST control)"
same,binding signal,ELF3,"1.06 fold enrichment (6-mer frequency, TF over GST control)"
same,binding signal,ETV1,"1.16 fold enrichment (6-mer frequency, TF over GST control)"
